{"source": "ChEMBL document CHEMBL2218924", "about": "“A broad activity screen in support of a chemogenomic map for kinase signalling research and drug discovery” (Biochem J, 2013)"}
{"target": "Ribosomal protein S6 kinase alpha-6 (Homo sapiens) (UniProt Q9UK32)", "sequence (Q9UK32 whole entry)": "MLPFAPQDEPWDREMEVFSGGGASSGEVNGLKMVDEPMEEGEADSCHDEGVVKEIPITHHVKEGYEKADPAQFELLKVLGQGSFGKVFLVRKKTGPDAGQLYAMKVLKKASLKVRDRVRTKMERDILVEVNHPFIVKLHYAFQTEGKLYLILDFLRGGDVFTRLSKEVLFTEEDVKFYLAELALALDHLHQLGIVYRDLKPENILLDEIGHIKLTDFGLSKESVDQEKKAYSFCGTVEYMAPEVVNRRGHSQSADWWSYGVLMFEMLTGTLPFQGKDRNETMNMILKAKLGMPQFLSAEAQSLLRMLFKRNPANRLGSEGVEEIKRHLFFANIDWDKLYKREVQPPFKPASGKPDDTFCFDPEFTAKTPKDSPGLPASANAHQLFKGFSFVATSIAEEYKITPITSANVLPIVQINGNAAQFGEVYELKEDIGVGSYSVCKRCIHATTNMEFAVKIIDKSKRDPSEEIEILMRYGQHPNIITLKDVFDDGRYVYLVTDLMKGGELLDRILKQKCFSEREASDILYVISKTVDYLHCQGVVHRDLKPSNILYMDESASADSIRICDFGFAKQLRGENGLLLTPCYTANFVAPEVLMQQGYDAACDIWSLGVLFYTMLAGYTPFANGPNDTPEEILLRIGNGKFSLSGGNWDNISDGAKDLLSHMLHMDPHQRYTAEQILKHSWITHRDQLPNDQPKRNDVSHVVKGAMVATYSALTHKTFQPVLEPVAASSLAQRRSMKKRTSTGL", "details": "at 10 µM", "units": {"residual activity": "%"}}
{"compound": "Oc1c2ccccc2c2c3c(cccc13)N=N2", "residual activity": 52}
{"compound": "Nc1nc(Nc2ccc(S(N)(=O)=O)cc2)nn1C(=S)Nc1c(F)cccc1F", "residual activity": -2}
{"compound": "O=C1Nc2ccc(Br)cc2/C1=C\\c1cc2c([nH]1)CCCC2", "residual activity": 113}
{"compound": "Cc1nc(-c2ccccc2)c(-c2ccncc2)o1", "residual activity": 117}
{"compound": "COc1cc2ncnc(Nc3ccc(O)c(Br)c3)c2cc1OC", "residual activity": 18}
{"compound": "Nc1cccc(-c2cc3c(Oc4cccc(O)c4)ncnc3[nH]2)c1", "residual activity": 41}
{"compound": "CCOc1cc2ncnc(Nc3cccc(Br)c3)c2cc1OCC", "residual activity": 46}
{"compound": "CO[C@H]1C[C@@H]2CC[C@@H](C)[C@@](O)(O2)C(=O)C(=O)N2CCCC[C@H]2C(=O)O[C@H]([C@H](C)C[C@@H]2CC[C@@H](O)[C@H](OC)C2)CC(=O)[C@H](C)/C=C(\\C)[C@@H](O)[C@@H](OC)C(=O)[C@H](C)C[C@H](C)/C=C/C=C/C=C/1C", "residual activity": 112}
{"compound": "COc1cc2ncnc(Nc3ccc(Oc4ccccc4)cc3)c2cc1OC", "residual activity": 130}
{"compound": "COc1ccc(OC)c2c(=S)c3ccccc3[nH]c12", "residual activity": 98}
{"compound": "CO[C@H]1[C@@H](OC)C[C@H](C)[C@@H](OC)C2=CC(=O)C=C(NC(=O)/C(C)=C/C=C/[C@H](OC)[C@@H](OC(N)=O)/C(C)=C/[C@@H]1C)C2=O", "residual activity": 91}
{"compound": "Cc1ccc(NC2=CC(=O)c3sc(C)nc3C2=O)cc1", "residual activity": 111}
{"compound": "O=C1NC(=O)/C(=C\\c2ccc3nccnc3c2)S1", "residual activity": 99}
{"compound": "O=C1c2ccccc2-[n+]2ccc3c([nH]c4ccccc43)c21", "residual activity": 102}
{"compound": "COc1ccc(CNc2nc(N(CCO)CCO)nc3c2ncn3C(C)C)cc1", "residual activity": 56}
{"compound": "CN(C)c1ccc(/C=C2\\C(=O)Nc3ccccc32)cc1", "residual activity": 40}
{"compound": "Oc1ccc(Nc2nc(-c3ccc(Cl)cc3)cs2)cc1", "residual activity": 113}
{"compound": "CC(C)n1cnc2c(NCc3ccccc3)nc(NCCCO)nc21", "residual activity": 91}
{"compound": "N#Cc1cnc2cnc(NCc3cccnc3)cc2c1Nc1ccc(F)c(Cl)c1", "residual activity": 93}
{"compound": "CC#CC(=O)Nc1cc2c(Nc3ccc(F)c(Cl)c3)ncnc2cn1", "residual activity": 105}
{"compound": "Cn1cc(/C=C2\\C(=O)Nc3ccc(S(N)(=O)=O)cc32)c2ccccc21", "residual activity": 10}
{"compound": "NC(=O)c1ccc2[nH]c(-c3ccc(Oc4ccc(Cl)cc4)cc3)nc2c1", "residual activity": 29}
{"compound": "COc1ccc(C(=O)Nc2sc3c(c2C(N)=O)CCCC3)cc1OC", "residual activity": 99}
{"compound": "N#CCCc1ccc2c(c1)-c1[nH]c3ccc([N+](=O)[O-])cc3c1CC(=O)N2", "residual activity": 5}
{"compound": "Cn1cnc2cc3c(Nc4cccc(Br)c4)ncnc3cc21", "residual activity": 68}
{"compound": "N#C/C(=C(\\N)Sc1ccc(N)cc1)c1ccccc1C(F)(F)F", "residual activity": 104}
{"compound": "Nc1ccc2ncnc(NCCc3ccc(Oc4ccccc4)cc3)c2c1", "residual activity": 77}
{"compound": "O=c1cc(-c2cccc3c2Sc2ccccc2S3)oc(N2CCOCC2)c1", "residual activity": 87}
{"compound": "Cc1cc2ncc(-c3ccccc3)nc2cc1C", "residual activity": 100}
{"compound": "O=C(Nc1cccc(Nc2cc(Nc3cccc(C(F)(F)F)c3)ncn2)c1)C1CC1", "residual activity": 99}
{"compound": "O=C1NC(=O)c2c1c1c3ccccc3[nH]c1c1[nH]c3cc(Br)ccc3c21", "residual activity": 82}
{"compound": "O=C(Nc1cccc(Nc2nccc(Nc3cccc(C(F)(F)F)c3)n2)c1)C1CC1", "residual activity": 128}
{"compound": "Oc1ccc(-c2nc(-c3ccc(F)cc3)c(-c3ccncc3)[nH]2)cc1", "residual activity": 92}
{"compound": "CC[n+]1c(/C=C/N(C)c2ccccc2)n(-c2ccccc2)c2ccc(-c3nc4ccccc4s3)cc21", "residual activity": 87}
{"compound": "O=C1NC(=O)c2cc(Nc3ccc(F)cc3)c(Nc3ccc(F)cc3)cc21", "residual activity": 100}
{"target": "Mitogen-activated protein kinase 14 (Homo sapiens) (UniProt Q16539)", "sequence (Q16539 whole entry)": "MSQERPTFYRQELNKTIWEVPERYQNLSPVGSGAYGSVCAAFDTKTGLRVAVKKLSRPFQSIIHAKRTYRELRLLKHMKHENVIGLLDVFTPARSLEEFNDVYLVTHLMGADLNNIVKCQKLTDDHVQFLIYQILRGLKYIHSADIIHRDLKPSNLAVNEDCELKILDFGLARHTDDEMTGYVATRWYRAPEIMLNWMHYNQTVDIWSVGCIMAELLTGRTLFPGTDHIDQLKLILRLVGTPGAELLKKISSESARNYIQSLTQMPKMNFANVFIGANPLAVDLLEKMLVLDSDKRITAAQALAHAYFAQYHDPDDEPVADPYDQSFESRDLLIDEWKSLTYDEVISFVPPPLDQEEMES", "details": "at 1 µM", "units": {"residual activity": "%"}}
{"compound": "Oc1c2ccccc2c2c3c(cccc13)N=N2", "residual activity": 96}
{"compound": "Nc1nc(Nc2ccc(S(N)(=O)=O)cc2)nn1C(=S)Nc1c(F)cccc1F", "residual activity": 88}
{"compound": "Cc1nc(-c2ccccc2)c(-c2ccncc2)o1", "residual activity": 57}
{"compound": "COc1cc2ncnc(Nc3ccc(O)c(Br)c3)c2cc1OC", "residual activity": 51}
{"compound": "Nc1cccc(-c2cc3c(Oc4cccc(O)c4)ncnc3[nH]2)c1", "residual activity": 54}
{"compound": "CCOc1cc2ncnc(Nc3cccc(Br)c3)c2cc1OCC", "residual activity": 57}
{"compound": "CO[C@H]1C[C@@H]2CC[C@@H](C)[C@@](O)(O2)C(=O)C(=O)N2CCCC[C@H]2C(=O)O[C@H]([C@H](C)C[C@@H]2CC[C@@H](O)[C@H](OC)C2)CC(=O)[C@H](C)/C=C(\\C)[C@@H](O)[C@@H](OC)C(=O)[C@H](C)C[C@H](C)/C=C/C=C/C=C/1C", "residual activity": 72}
{"compound": "COc1cc2ncnc(Nc3ccc(Oc4ccccc4)cc3)c2cc1OC", "residual activity": 75}
{"compound": "COc1ccc(OC)c2c(=S)c3ccccc3[nH]c12", "residual activity": 88}
{"compound": "Cc1ccc(NC2=CC(=O)c3sc(C)nc3C2=O)cc1", "residual activity": 97}
{"compound": "O=C1NC(=O)/C(=C\\c2ccc3nccnc3c2)S1", "residual activity": 82}
{"compound": "O=C1c2ccccc2-[n+]2ccc3c([nH]c4ccccc43)c21", "residual activity": 87}
{"compound": "COc1ccc(CNc2nc(N(CCO)CCO)nc3c2ncn3C(C)C)cc1", "residual activity": 96}
{"compound": "CN(C)c1ccc(/C=C2\\C(=O)Nc3ccccc32)cc1", "residual activity": 102}
{"compound": "Oc1ccc(Nc2nc(-c3ccc(Cl)cc3)cs2)cc1", "residual activity": 89}
{"compound": "CC(C)n1cnc2c(NCc3ccccc3)nc(NCCCO)nc21", "residual activity": 87}
{"compound": "N#Cc1cnc2cnc(NCc3cccnc3)cc2c1Nc1ccc(F)c(Cl)c1", "residual activity": 87}
{"compound": "CC#CC(=O)Nc1cc2c(Nc3ccc(F)c(Cl)c3)ncnc2cn1", "residual activity": 91}
{"compound": "Cn1cc(/C=C2\\C(=O)Nc3ccc(S(N)(=O)=O)cc32)c2ccccc21", "residual activity": 94}
{"compound": "NC(=O)c1ccc2[nH]c(-c3ccc(Oc4ccc(Cl)cc4)cc3)nc2c1", "residual activity": 90}
{"compound": "COc1ccc(C(=O)Nc2sc3c(c2C(N)=O)CCCC3)cc1OC", "residual activity": 93}
{"compound": "Cn1cnc2cc3c(Nc4cccc(Br)c4)ncnc3cc21", "residual activity": 64}
{"compound": "N#C/C(=C(\\N)Sc1ccc(N)cc1)c1ccccc1C(F)(F)F", "residual activity": 87}
{"compound": "Nc1ccc2ncnc(NCCc3ccc(Oc4ccccc4)cc3)c2c1", "residual activity": 90}
{"compound": "O=c1cc(-c2cccc3c2Sc2ccccc2S3)oc(N2CCOCC2)c1", "residual activity": 103}
{"compound": "Cc1cc2ncc(-c3ccccc3)nc2cc1C", "residual activity": 85}
{"compound": "O=C(Nc1cccc(Nc2cc(Nc3cccc(C(F)(F)F)c3)ncn2)c1)C1CC1", "residual activity": 80}
{"compound": "O=C1NC(=O)c2c1c1c3ccccc3[nH]c1c1[nH]c3cc(Br)ccc3c21", "residual activity": 93}
{"compound": "O=C(Nc1cccc(Nc2nccc(Nc3cccc(C(F)(F)F)c3)n2)c1)C1CC1", "residual activity": 79}
{"compound": "CC[n+]1c(/C=C/N(C)c2ccccc2)n(-c2ccccc2)c2ccc(-c3nc4ccccc4s3)cc21", "residual activity": 111}
{"compound": "O=C1NC(=O)c2cc(Nc3ccc(F)cc3)c(Nc3ccc(F)cc3)cc21", "residual activity": 57}
